The record followed here is PubChem BioAssay (NCI).

The panel holds about 83,000 compounds, 20% with a hit somewhere; the sample as a whole holds those more often.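 Results are percent growth after 48 hours of single-concentration exposure. 100 means growth as in untreated cells, lower positive values show inhibition; negative values down to -100 show cell death.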 The source made the active and inactive calls.

The assay deals with HL-60(TB) leukemia. In words: NCI-60 one-dose screen, 48 h (100 = growth as untreated, 0 = no growth, -100 = all killed). The settings on record: 10 µM unless noted. On the procedure:
Growth inhibition of the HL-60(TB) human tumor cell line is measured as a screen for anti-cancer activity. Cells are grown in 96 well plates and exposed to the test compound for 48 hours. Compounds are tested at a single concentration, which is 10^-5 M for most compounds. The reported endpoint is percent growth (GI% or GIPRCNT), where numbers from 0 - 100% represent growth inhibition, and numbers from -100% - 0 represent cell death. For example, a value of 40 represents 60% growth inhibition. A value of 0 means no net growth occurred over the course of the experiment. A value of -40 indicates 40% of cells at the beginning of the experiment died by the end of the experiment. A value of -100 means all cells are dead at the end of the experiment.
NCI-60 Human Tumor Cell Lines Screen was performed using the standard one-dose NCI protocol, which is described in more detail at https://dtp.cancer.gov/discovery_development/nci-60/default.htm.
Compounds with GIPRCNT values below 10 were considered active. Activity score was based on GIPRCNT using the following formula: […]
Score is 0 for GIPRCNT values of 100 or above, 50 for GIPRCNT values of 0, and 100 for GIPRCNT values of -100.
As for `N/C(=N\c1nc2ccccc2s1)NC(=O)NCCCCCCO`, the growth was 45.8% (inactive).
The value for `Cc1cccc(Nc2nc3ccccc3nc2/C=C/c2ccc(F)cc2)c1` was 97.3% (inactive); that for `COc1cccc(COc2ccc(NC(=O)Nc3ccc(Cl)c(C(F)(F)F)c3)cc2)c1` was 17.8% (inactive).
The value for `C#CCOc1cc(N(CC)CC)ccc1C(C(=O)NC(C)(C)C)N(C(=O)C1CCc2cc(F)ccc2O1)c1ccc(F)cc1F` (stereo not given) was 6.7% (active).
As to `O=CNc1cccc(-n2cnc3cc(-c4ccc(O)cc4)ccc32)c1`, the growth was 8.14% (active).
As to `O=c1oc2ccc(-c3ccc(F)cc3F)cc2c(=O)n1-c1ccc(Cl)c(C(F)(F)F)c1`, the growth was 1.38% (active).
As for `O=c1[nH]c2ccc(Cl)cc2cc1CSc1ccc(Nc2nccc(-c3ccc(Cl)cc3)n2)cc1`, the figure is 52.4% (inactive); as for `Cc1ccn2c(C(=O)c3ccc(Br)cc3)cc(-c3cc(-c4ccc(N(C)C)cc4)c(C#N)c(N)n3)c2c1`, 89.5% (inactive).
In the case of `COc1cc2cc(C(=O)N3C[C@@H](CCl)c4c3cc(OC(=O)N(CCC(=O)N3CCN(C)CC3)[C@H]3CCSSC3)c3ccccc43)[nH]c2c(OC)c1OC`, the growth was -34.5% (active).
Turning to `C/C(=N\N=C\c1ccc(N(C)C)cc1)c1ccc2c(c1)Nc1ccccc1S2`, the growth was 59.2% (inactive).
As for `Cc1cc(C)cc(C(=O)Nc2cccc(-c3cn(-c4ccc(S(N)(=O)=O)cc4)nn3)c2)c1`, the growth is 75.8% (inactive).
Consider `CCCCCCCCCCCCCCCCCC(=O)Nc1ccc(OC)cc1`, for which the growth is 90.3% (inactive).
The value for `N#Cc1c(-c2ccc(Br)cc2)nc2n[nH]c(-c3ccc(Br)cc3)c2c1-c1ccc(C(F)(F)F)cc1` was -26.2% (active).
As to `COc1ccc(NC(=O)CSc2nnc(-c3ccc(-c4nc5ccc(Cl)cc5[nH]4)cc3)o2)cc1`, the growth was 61.5% (inactive).
`O=c1[nH]c2ccc(Cl)cc2cc1CSc1ccc(Nc2nccc(-c3ccc4ccccc4c3)n2)cc1`: the growth was 91.4% (inactive).
Take `CN(C)c1ccc(/C=C/c2nc3ccccc3c(=O)n2CC(=O)Nc2ccccc2)cc1`: the growth is 91.8% (inactive).
For the molecule `COc1cc(/C=C/C(=O)c2cnn(-c3cc(=O)[nH]c4ccc(Cl)cc34)c2C)cc(OC)c1OC`, the growth was -23.1% (active).
On to `N/C(=N\c1nc2ccccc2s1)NC(=O)Nc1ccccc1[N+](=O)[O-]`, for which the growth is -11.1% (active).
Turning to `COc1ccc(/C=C/c2nc3ccccc3c(=O)n2CC(=O)Nc2ccccc2)cc1`, the growth was 94.1% (inactive).
As for `CN(CCO)c1oc(-c2ccccc2)nc1[P+](c1ccccc1)(c1ccccc1)c1ccccc1`, the growth is -33.1% (active).
Regarding `CC1=C(C#N)C2=NNCC(c3ccccc3)=NN2C(c2ccccc2)=C1`, the growth was 138% (inactive).
For `COc1cncc(-c2ccc3ncnc(N4CCc5ccc(Cl)cc54)c3c2)c1`, the growth was -33.4% (active).
Turning to `Cc1ccc(C(=O)NNC(=O)CSc2nc3ccccc3c(=O)[nH]2)cc1`, the growth is 93.3% (inactive).
For the molecule `COc1cc(NC(=O)CSc2nnc(-c3ccc4nc(-c5ccc(Cl)cc5)[nH]c4c3)o2)cc(OC)c1OC`, the growth was 56.6% (inactive).
For `CCCCCCCCCCCCCCCCCCCC(=O)NCCc1c[nH]c2ccc(O)cc12`, the growth was 52.8% (inactive).
For `CCN(CC)CCOc1ccc(Nc2ncc3cc(-c4ccc(O)c(C#N)c4)c(=O)n(C)c3n2)cc1`, the growth was 87.6% (inactive).
Consider `COc1ccc2c(c1)c(/C=N/Nc1ccc3ccccc3n1)cn2C`, for which the growth was -57.7% (active).
`O=C(c1ccc(Cl)cc1)C1[C@H](c2ccccc2Cl)[C@@H](c2ccccc2)NC12C(=O)Nc1ccc(Br)cc12` (stereo not given in full): the growth is -43.7% (active).
Consider `COc1ccc(/C=C/c2n(Cc3ccc4ccccc4c3)c3ccccc3[n+]2Cc2ccc3ccccc3c2)cc1`, for which the growth is -5.59% (active).
On to `CC(Nc1ncnc2ccc(-c3ccc4oc(N)nc4c3)cc12)c1ccccc1` (stereo not given), for which the growth is -71.4% (active).
`COc1ccc(/C=N/N=C(\C)c2ccc3c(c2)Nc2ccccc2S3)cc1O`: the growth is 34.2% (inactive).
Consider `COC(=O)c1ccc(-c2c(-c3ccccc3)c(F)c3oc(C(=O)OC)c(N)c3c2-c2ccccc2)cc1`, for which the growth was 105% (inactive).
With `Cc1nn(-c2ccccc2)c2nc(C)n(C(=O)N/N=C/c3cccc([N+](=O)[O-])c3)c(=O)c12`, the growth is 74% (inactive).
As for `CCOC(=O)c1sc(N/N=C(\C)c2ccc3c(c2)Nc2ccccc2S3)nc1C`, the figure is 22.1% (inactive); as for `CS(=O)(=O)Nc1cc(-c2ccc3ncnc(N4CCc5cc(F)c(Cl)cc54)c3c2)cnc1Cl`, 14.3% (inactive).
For the molecule `Cc1ccccc1Nc1nnc(-c2c[nH]c3ccccc23)o1`, the growth is -23.7% (active).
For `Clc1ccc(-c2nc3ccc(-c4nnc(SCc5ccccc5)o4)cc3[nH]2)cc1`, the growth is 51.8% (inactive).
Consider `O=C(c1ccc(Cl)cc1)C1[C@H](c2ccccc2Cl)[C@@H](c2ccccc2)NC12C(=O)Nc1ccccc12` (stereo not given in full), for which the growth was -35.1% (active).
Turning to `Cc1ccc(-c2nc(C#N)c(S(=O)(=O)N3CCN(S(=O)(=O)c4ccccc4)CC3)o2)cc1`, the growth was -44.9% (active).
Take `COc1ccc2[nH]c(O)c(N=NC(=O)Cn3c(-c4ccccc4)nc4cc(C)ccc43)c2c1`: the growth was -50.8% (active).
